Assay results: PubChem BioAssay (NCI)
Values joined by “and” are separate entries in the source; they are usually repeats but may differ in a detail not shown here. Equal values may be shown once. This is part of a sample that, as a whole, favours compounds with a hit. Of some 83,000 tested, about 20% had one in any assay.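 A percent growth of 40 corresponds to 60% growth inhibition; 0 means no net growth; -100 means all cells died. Active threshold: below 10.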 A number with no mark means an inactive call. Active and inactive are the calls of the source.

The compounds below were run on MDA-MB-468 breast (assay: NCI-60 one-dose screen, 48 h (100 = growth as untreated, 0 = no growth, -100 = all killed)). Details: 10 µM unless noted.

Row | SMILES | growth
1 | COc1cc2c(c(OC)c1OC)CCC(c1cccc(NC(=O)c3cccc(Cl)c3)c1)O2 (stereo unspecified) | 60.2%
2 | CCCOS(=O)(=O)c1ccccc1 | 108%
3 | COc1c(Br)cc(C(c2cc(Br)c(OC)c(Br)c2)c2ccccc2C(=O)O)cc1Br | 100%
4 | C=C1C(=O)O[C@H]2[C@H]1CC/C(COC(=O)n1ccnc1)=C\CC[C@@]1(C)O[C@@H]21 | 79.7%
5 | CC(C(=O)n1cc(-c2ccccc2)c(-c2ccccc2)c1)c1ccccc1 (stereo unspecified) | 104%
6 | N#Cc1ccc(N2Cc3cc(Cl)ccc3OC3=C2C(=O)N(Cc2ccc(F)cc2)C3=O)cc1 | -68.2% (active)
7 | CCCCCCCCCCCCCCCCCC1=NCCN1C(=O)OCCO | -67.1% (active)
8 | COc1ccc(-n2sc(=O)n(Cc3ccc(COC(=O)C(C)c4ccc(CC(C)C)cc4)cc3)c2=O)cc1 (stereo unspecified) | -46.1% (active)
9 | Cc1onc(-c2c(F)cccc2Cl)c1-c1ncc(-c2ccc(Br)cc2)o1 | 28.4%
10 | Cc1ccc([P+](Cc2ccc([N+](=O)[O-])cc2)(c2ccc(C)cc2)c2ccc(C)cc2)cc1 | -11.7% (active)
11 | CC(C)C(=O)c1ccc(Cl)s1 | 91.6%
12 | COc1ccccc1N1CCN(CCn2c(=O)c3c(c4ccccc4n3C)n(C)c2=O)CC1 | 92%
13 | COc1cccc(Nc2nccc(Nc3ccc4[nH]ncc4c3)n2)c1 | -45.5% (active)
14 | COc1ccc2oc(=O)cc(-c3c(C#N)c(N)n4nc(N)c(C#N)c4c3C#N)c2c1 | 94.7%
15 | CN1CCC(CNc2cc(C3(C(=O)Nc4cc(C(=O)Nc5ccc(Cl)c(C(F)(F)F)c5)ccc4F)CC3)ncn2)CC1 | -7.58% (active)
16 | CCN(CC)CCNC(=O)c1ccc(NCN2C(=O)NC(c3ccccc3)(c3ccccc3)C2=O)cc1 | 101% and 111%
17 | COC(=O)c1cc(-c2ccc(C)cc2)n(C(=O)CSc2nc3sc(C(N)=O)c(C)c3c(=O)n2Cc2ccccc2)n1 | 107%
18 | CCc1nc2cc(/C=C/C(=O)NO)c(F)cc2c(=O)n1CCc1ccccc1 | -32.9% (active)

Row | SMILES | growth
19 | Cn1c2ccccc2c2c3[nH]c(=O)[nH]c(=O)c3c3c4ccccc4n(C)c3c21 | 32.4%
20 | CCC12OC(COc3ccccc3)CN1CCN2c1ccccc1 (stereo unspecified) | 97.4% [100 µM]
21 | NC1(c2ccc(-c3nc4ccn5c(=O)[nH]nc5c4cc3-c3ccccc3)cc2)CCC1 | -32.4% (active)
22 | Cc1ccc2c(c1)Oc1nc(N)c(C#N)c(N)c1C2Sc1ccc(F)cc1 (stereo unspecified) | -72.6% (active)
23 | CCOC(=O)c1cc(C(=O)c2ccc(Br)cc2)n2cc(C)cc(C)c12 | 108%
24 | COc1ccc(/C=N/NC(=O)CSc2nc(-c3cnccn3)cc(-c3cccs3)c2C#N)cc1OC | 65.3%
25 | Cn1cc(-c2nonc2-c2c[nH]c3ccc(F)cc23)c2cc(Br)ccc21 | 58.7%
26 | COCCOc1cc2ncnc(N3CCN(S(=O)(=O)c4ccccc4Cl)CC3)c2cc1OCCOC | 57.1%
27 | COc1ccc(Nc2ncccc2C(=O)NCc2cn(Cc3cccc(Oc4ccccc4)c3)nn2)c(OC)c1 | 14.8%
28 | COc1cc(Nc2ncc3c(n2)-c2ccc(Cl)cc2C(c2c(F)cccc2OC)=NC3)ccc1C(=O)O | 61.9%
29 | C=C1C(=O)O[C@H]2[C@H]1CC/C(Cn1cc(-c3ccc(OC)cc3)nn1)=C\CC[C@@]1(C)O[C@@H]21 | -42.8% (active)
30 | O=C1c2cc(Br)ccc2Oc2cc([N+](=O)[O-])ccc2N1c1ccc(I)cc1F | 105%
31 | COc1ccccc1Nc1nnc(COc2ccc(CNC(=O)CCCC/C=C/C(C)C)cc2OC)o1 | 99.7%
32 | O=C1C(Cl)=C(Cl)C(Cl)(Cl)C(Cl)C1(Cl)Cl (stereo unspecified) | 115%
33 | CC[C@@H](C)/C=C(C)/C=C/C(=O)c1c(O)c(-c2ccc(OC(=O)[C@@]34CC[C@@](C)(C(=O)O3)C4(C)C)cc2)cn(O)c1=O | -4.05% (active)
34 | COc1cc(-c2nn(-c3ccc(NC(=O)c4ccc(Cl)c(Cl)c4)cc3)cc2-c2ccncc2)ccc1Cl | 78.3%
35 | CN1CCN(CCCCCC(=O)Nc2nc(-c3cccc(NS(=O)(=O)c4cccc5c(N(C)C)cccc45)c3)cs2)CC1 | 74%
36 | COCCOc1ccc2ncc(C#Cc3cncc(C(=O)Nc4ccc(CN5CCN(C)CC5)c(C(F)(F)F)c4)c3)n2n1 | 7.9% (active)
